10 compounds from PubChem BioAssay (NCI) can be followed below.

Assay [1] can be described thus: NCI Yeast Anticancer Drug Screen. Data for the rad50 strain (AID 155).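 Note: 0% = growth of vehicle-only cultures of the same strain.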 Particulars: S. cerevisiae rad50 strain growth inhibition, stronger effect = higher value. Summed up:
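Vehicle-treated cultures provide the reference for the growth inhibition reported for compound-exposed, repair-deficient yeast.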

A short description of assay [2]: NCI Yeast Anticancer Drug Screen. Data for the mec2-1 strain (AID 157). Particulars: S. cerevisiae mec2-1 strain, stronger effect = higher value. The gist of the method:
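Readout is yeast growth inhibition, normalised to vehicle-treated controls, in the mec2-1 strain exposed to compound.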

Assay [3] is described as follows: NCI Yeast Anticancer Drug Screen. Data for the sgs1 mgt1 strain (AID 161).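 Note: 0% = growth of cultures given vehicle only.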 Particulars: S. cerevisiae sgs1 mgt1 strain, stronger effect = higher value. Summed up: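 This yeast growth screen uses a strain with defined DNA-repair lesions; compound-treated growth is compared with vehicle-treated growth.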
Assay [4] can be described thus: NCI Yeast Anticancer Drug Screen. Data for the cln2 rad14 strain (AID 165).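 Note: 0% = growth equal to vehicle treated cultures.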 Particulars: S. cerevisiae cln2 rad14 strain, stronger effect = higher value. The gist of the method: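 Relative to vehicle controls, growth inhibition of compound-treated cln2 rad14 yeast was recorded.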
Assay [5] in a line: NCI Yeast Anticancer Drug Screen. Data for the bub3 strain (AID 167). Particulars: S. cerevisiae bub3 mutant strain, stronger effect = higher value. The gist of the method: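 Mutant yeast screening strain plus compound; vehicle-treated cultures serve as the 0% inhibition reference.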
Assay [6] can be described thus: NCI Yeast Anticancer Drug Screen. Data for the mlh1 rad18 strain (AID 175). Particulars: S. cerevisiae mlh1 rad18 strain growth inhibition, stronger effect = higher value. Summed up:
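Test agents were incubated with a yeast strain of defined genotype (DNA damage repair defect). Inhibition of growth was derived by comparison with vehicle-exposed cultures.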

Setting [7] is: at 5.0 µM (retest, dose inferred, filed as 0.5).
Setting [8] is: at 50.0 µM (retest, dose inferred, filed as 5.0).

This is part of a sample that, as a whole, favours compounds with a hit. Of some 79,000 tested, about 15% had one in any assay. Values without a mark were called inactive. Calls of active or inactive are those of the source. Cut-off read from the data, not from the text of the source: active = growth inhibition above about 70%; inactive = the rest. Where a SMILES comes first, the peptide text is derived from it. The star is where a group is joined. Fmoc = O=C(OCC1c2ccccc2-c2ccccc21)*; Boc = CC(C)(C)OC(=O)*

Take `Nc1ccccc1C(=O)/C=C/c1ccccc1`: the growth inhibition is 19% in assay [1] (setting [7]); 73% (active) in assay [1] (setting [8]); 98.8% (active) in assay [1] (at 50.0 µM); 4% in assay [2] (setting [7]); 57% in assay [2] (setting [8]); 99% (active) in assay [2] (at 50.0 µM). Also, the growth inhibition in assay [3] (setting [7]) is -2%; in assay [3] (setting [8]) it was 70% (active); in assay [3] (at 50.0 µM), 94.6% (active); in assay [4] (setting [7]), -23%; in assay [4] (setting [8]), 27%; in assay [4] (at 50.0 µM), 80.1% (active). The growth inhibition in assay [5] (setting [7]) is 11%; in assay [5] (setting [8]), 73% (active); in assay [5] (at 50.0 µM), 99.2% (active); in assay [6] (setting [7]), 21%; in assay [6] (setting [8]), 84% (active); in assay [6] (at 50.0 µM), 96.8% (active).
On to `CC(C)(C)OC(=O)NCCCCC(NC(=O)OCC1c2ccccc2-c2ccccc21)C(=O)N1CCCC1C(=O)NCC(N)=O` (stereo not drawn) (Fmoc-Lys(Boc)-Pro-Gly-NH2; configuration not given here), for which the growth inhibition in assay [1] (setting [7]) is 10%; in assay [1] (setting [8]), 98% (active); in assay [1] (at 50.0 µM), 86.8% (active); in assay [2] (setting [7]), 13%; in assay [2] (setting [8]) it was 95% (active); in assay [2] (at 50.0 µM), 94.4% (active). In addition, the growth inhibition in assay [3] (setting [7]) is 5%; in assay [3] (setting [8]), 89% (active); in assay [3] (at 50.0 µM) it was 90.3% (active); in assay [4] (setting [7]) it was 10%; in assay [4] (setting [8]), 91% (active); in assay [4] (at 50.0 µM), 82.8% (active). For the same compound, the growth inhibition in assay [5] (setting [7]) was -10%; in assay [5] (setting [8]), 97% (active); in assay [5] (at 50.0 µM), 93.1% (active); in assay [6] (setting [7]) it was 19%; in assay [6] (setting [8]) it was 97% (active); in assay [6] (at 50.0 µM), 93.3% (active).
As to `NC(=S)C(=S)N/C=C/c1nc2ccccc2[nH]c1=O`, the growth inhibition in assay [1] (setting [7]) was -19%; in assay [1] (setting [8]) it was 98% (active); in assay [1] (at 50.0 µM), 89.8% (active); in assay [2] (setting [7]), -25%; in assay [2] (setting [8]), 99% (active); in assay [2] (at 50.0 µM), 92.7% (active). Besides, the growth inhibition is -13% in assay [3] (setting [7]); 97% (active) in assay [3] (setting [8]); 91.7% (active) in assay [3] (at 50.0 µM); -11% in assay [4] (setting [7]); 98% (active) in assay [4] (setting [8]); 89.3% (active) in assay [4] (at 50.0 µM). Further, the growth inhibition was -7% in assay [5] (setting [7]); 99% (active) in assay [5] (setting [8]); 90.7% (active) in assay [5] (at 50.0 µM); -6% in assay [6] (setting [7]); 98% (active) in assay [6] (setting [8]); 89.4% (active) in assay [6] (at 50.0 µM).
Turning to `Oc1ccc2ccccc2c1I`, the growth inhibition in assay [1] (setting [7]) was 41%; in assay [1] (setting [8]) it was 75% (active); in assay [1] (at 50.0 µM), 91.2% (active); in assay [2] (setting [7]), 42%; in assay [2] (setting [8]), 75% (active); in assay [2] (at 50.0 µM), 92.7% (active). For the same compound, the growth inhibition is 97% (active) in assay [3] (setting [7]); 99% (active) in assay [3] (setting [8]); 93% (active) in assay [3] (at 50.0 µM); 79% (active) in assay [4] (setting [7]); 99% (active) in assay [4] (setting [8]); 92.6% (active) in assay [4] (at 50.0 µM). Also, the growth inhibition in assay [5] (setting [7]) was 96% (active); in assay [5] (setting [8]), 98% (active); in assay [5] (at 50.0 µM), 91.7% (active); in assay [6] (setting [7]) it was 32%; in assay [6] (setting [8]), 55%; in assay [6] (at 50.0 µM), 90.8% (active).
`Clc1ccc(C2=NCON=C2c2ccc(Cl)cc2)cc1`: the growth inhibition in assay [1] (setting [7]) is 17%; in assay [1] (setting [8]), 97% (active); in assay [1] (at 50.0 µM), 87.9% (active); in assay [2] (setting [7]) it was 7%; in assay [2] (setting [8]) it was 99% (active); in assay [2] (at 50.0 µM), 90.5% (active). The growth inhibition in assay [3] (setting [7]) is 10%; in assay [3] (setting [8]) it was 99% (active); in assay [3] (at 50.0 µM), 91% (active); in assay [4] (setting [7]), 9%; in assay [4] (setting [8]) it was 98% (active); in assay [4] (at 50.0 µM), 89.5% (active). Moreover, the growth inhibition was 20% in assay [5] (setting [7]); 99% (active) in assay [5] (setting [8]); 90.8% (active) in assay [5] (at 50.0 µM); 7% in assay [6] (setting [7]); 97% (active) in assay [6] (setting [8]); -18.7% in assay [6] (at 50.0 µM).
With `COc1ccc(CNC(C#N)c2ccccc2)cc1OC` (stereo not given), the growth inhibition in assay [1] (setting [7]) was 7%; in assay [1] (setting [8]), -2%; in assay [1] (at 50.0 µM), 99% (active); in assay [2] (setting [7]), 2%; in assay [2] (setting [8]) it was -3%; in assay [2] (at 50.0 µM), 99.7% (active). The growth inhibition was 3% in assay [3] (setting [7]); -2% in assay [3] (setting [8]); 99.7% (active) in assay [3] (at 50.0 µM); 5% in assay [4] (setting [7]); -3% in assay [4] (setting [8]); 99.5% (active) in assay [4] (at 50.0 µM). For the same compound, the growth inhibition in assay [5] (setting [7]) was 1%; in assay [5] (setting [8]) it was -4%; in assay [5] (at 50.0 µM), 99.6% (active); in assay [6] (setting [7]), 2%; in assay [6] (setting [8]) it was -5%; in assay [6] (at 50.0 µM), 99.5% (active).
For the compound `CCCCCCCCCCCc1nnc(N)o1`, the growth inhibition in assay [1] (setting [7]) is 28%; in assay [1] (setting [8]) it was 91% (active); in assay [1] (at 50.0 µM), 96.7% (active); in assay [2] (setting [7]) it was 11%; in assay [2] (setting [8]), 92% (active); in assay [2] (at 50.0 µM), 96.2% (active). Moreover, the growth inhibition was 1% in assay [3] (setting [7]); 89% (active) in assay [3] (setting [8]); 95.2% (active) in assay [3] (at 50.0 µM); 35% in assay [4] (setting [7]); 92% (active) in assay [4] (setting [8]); 93.3% (active) in assay [4] (at 50.0 µM). In addition, the growth inhibition is -10% in assay [5] (setting [7]); 99% (active) in assay [5] (setting [8]); 95.1% (active) in assay [5] (at 50.0 µM); 7% in assay [6] (setting [7]); 94% (active) in assay [6] (setting [8]); 96.8% (active) in assay [6] (at 50.0 µM).
Turning to `Cc1ccnc2ccc3ccccc3c12`, the growth inhibition in assay [1] (setting [7]) is -142%; in assay [1] (setting [8]), 22%; in assay [1] (at 50.0 µM), -17.9%; in assay [2] (setting [7]) it was -48%; in assay [2] (setting [8]), -38%; in assay [2] (at 50.0 µM) it was -1%. For the same compound, the growth inhibition in assay [3] (setting [7]) was -63%; in assay [3] (setting [8]), -21%; in assay [3] (at 50.0 µM) it was 20.4%; in assay [4] (setting [7]) it was -62%; in assay [4] (setting [8]) it was -49%; in assay [4] (at 50.0 µM), 22.3%. In addition, the growth inhibition is -67% in assay [5] (setting [7]); -18% in assay [5] (setting [8]); 31% in assay [5] (at 50.0 µM); -138% in assay [6] (setting [7]); -55% in assay [6] (setting [8]); 33.3% in assay [6] (at 50.0 µM).
Turning to `O=C(CCl)N1CCN(C(c2ccccc2)c2ccccc2)CC1`, the growth inhibition in assay [1] (setting [7]) is 6%; in assay [1] (setting [8]), 96% (active); in assay [1] (at 50.0 µM), 95% (active); in assay [2] (setting [7]), 12%; in assay [2] (setting [8]), 95% (active); in assay [2] (at 50.0 µM), 85.8% (active). In addition, the growth inhibition is 9% in assay [3] (setting [7]); 97% (active) in assay [3] (setting [8]); 97.8% (active) in assay [3] (at 50.0 µM); 12% in assay [4] (setting [7]); 91% (active) in assay [4] (setting [8]); 81.2% (active) in assay [4] (at 50.0 µM). For the same compound, the growth inhibition in assay [5] (setting [7]) is 13%; in assay [5] (setting [8]), 97% (active); in assay [5] (at 50.0 µM), 95.5% (active); in assay [6] (setting [7]) it was 15%; in assay [6] (setting [8]) it was 97% (active); in assay [6] (at 50.0 µM), 97.5% (active).
Consider `Oc1ccccc1C1C=C(c2ccccc2)NC(N2CCCCC2)=C1c1nc2ccccc2[nH]1` (stereo not given), for which the growth inhibition in assay [1] (setting [7]) was -9%; in assay [1] (setting [8]) it was -11%; in assay [1] (at 50.0 µM), 18.1%; in assay [2] (setting [7]), -9%; in assay [2] (setting [8]), -13%; in assay [2] (at 50.0 µM) it was -5.15%. Moreover, the growth inhibition is -9% in assay [3] (setting [7]); -10% in assay [3] (setting [8]); 5.05% in assay [3] (at 50.0 µM); -22% in assay [4] (setting [7]); -14% in assay [4] (setting [8]); 40% in assay [4] (at 50.0 µM). In addition, the growth inhibition is -13% in assay [5] (setting [7]); 6% in assay [5] (setting [8]); 29.4% in assay [5] (at 50.0 µM); 2% in assay [6] (setting [7]); -2% in assay [6] (setting [8]); 9.4% in assay [6] (at 50.0 µM).
